Assay outcomes (PubChem BioAssay)
Compounds with a hit are over-represented: about 17% of the library has one in this group of screens.
DT40 TDP1 no CPT = qHTS for Inhibitors of human tyrosyl-DNA phosphodiesterase 1 (TDP1): qHTS in cells in absence of CPT; DT40 Tdp1-/- hTDP1 cells, no CPT, ATP luminescence, 48 h; Potency, µM (doses to about 46.2 µM), inactives show top-dose activity change, negative = growth inhibition, actives largely listed as inhibitors; 420,000 tested, 15% active; note: % is set by controls: 0 for no effect and ±100 for the full control effect; nearly all actives have a fitted effect of over 55% in size
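Readout: luminescence from CellTiter-Glo after 30 min in the dark at RT. Cells: DT40 Tdp1-/- with stable hTDP1, 400/well. Exposure: compounds alone, ≥48 hr, 37 °C.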
HepG2 viability = kills HepG2 cells in TGF-b inhibitor counter-screen; HepG2 CAGA-GFP viability, ATP luminescence, 18 h; 410,000 tested, 0.76% active; Potency, µM (series often up to 46.1 µM), without a hit: top-dose activity change, negative = cytotoxicity, most hits filed as cytotoxic
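CellTiter-Glo luminescence gave cytotoxicity after 18 hours at 37 degrees C. The cells were HepG2 CAGA-GFP in 1% FBS DMEM, stimulated with 500 pg/mL TGF-beta after compound addition. %Activity was normalised to no-cell wells (complete cell-killing) and DMSO (no toxicity), and curves were fitted and classified.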
TGFb inhibitor = TGF-b pathway inhibition. HepG2 CAGA-GFP TGF-b/SMAD3 reporter, GFP fluorescence, 18 h; TGF-beta stimulated, 500 pg/mL final. 410,000 tested, 1.2% active. AID 588855. Potency, µM (highest dose often 46.1 µM), without a hit: at the top dose activity, negative = inhibition, usual class: inhibitors; note: % is set by controls: 0 for no effect and ±100 for the full control effect; nearly all actives have a fitted effect of over 65% in size
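First, reporter cells (HEPG2 CAGA-GFP) rested 2 h at 37 degrees C. Next, compounds were pinned in and TGF-beta added to 500 pg/mL final. After 18 h, GFP was imaged per cell and summed per well.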
TDP1 cell CPT = growth inhibition of DT40 Tdp1-/-;hTDP1 cells with camptothecin (screen for TDP1 inhibitors); chicken DT40 Tdp1-/-;hTDP1 cells + 20 nM CPT, ATP luminescence, 48 h; AID 686979; Potency, µM (doses to about 46.2 µM), for inactives: at the top dose activity change, negative = growth inhibition, actives largely listed as inhibitors; 420,000 tested, 12% active; note: % is set by controls: 0 for no effect and ±100 for the full control effect; nearly all actives have a fitted effect of over 55% in size
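Cell growth measured by CellTiter-Glo luminescence after a minimum 48 h, 37 C compound exposure with 20 nM CPT in Tdp1-knockout DT40 cells stably expressing hTDP1, seeded 400/well; qHTS titration format.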
HT1080 IDH1KD tx = HT-1080 IDH1 knockdown cell toxicity (counter line). HT-1080 IDH1 knockdown viability, ATP luminescence, 48 h. Potency, µM (highest dose often 46.1 µM), for the others: at the top dose activity, negative = toxicity, hits mostly cytotoxic. 360,000 tested, 2% active;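 note: 0% = DMSO wells and -100% = cell-free medium wells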
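CellTiter-Glo luminescence after 48 h compound exposure at 37 degrees C of IDH1-knockdown HT-1080 cells in 5% FBS RPMI. %Activity scaled between DMSO wells and cell-free media wells, with curves fitted and assigned curve classes.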
HT1080-NT tox = kills 2HG-producing HT-1080-NT fibrosarcoma cells | HT-1080-NT fibrosarcoma viability, CellTiter-Glo ATP luminescence, 48 h | Potency, µM (titrated, usually from 46.1 µM), without a hit: at the highest dose activity, negative = less viability, hits mostly cytotoxic | 360,000 tested, 1.6% active;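 note: NT is the 2HG producing partner of a matched IDH1 knockdown line; 0% = DMSO-treated cells and -100% = media-only wells without cells; nearly all actives have a fitted effect of over 55% in size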
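Fibrosarcoma NT cells, 750 per well in 5% FBS RPMI, were exposed to compound for 48 hours. Viability: CellTiter-Glo luminescence.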
* hit, by the source's call; u = inconclusive; x = no result shown; [ ] = dose if it differs, or a comment. Calls come from the whole dose curve; as a rule, active = well fitted curve in the direction sought with a large enough effect; inconclusive = small, poorly fitted or top-dose-only effect, or another doubt; inactive = no such curve, though single readings can be large; an effect the other way counts as inactive or inconclusive. Potency is the fitted concentration of half-maximal effect.

SMILES	DT40 TDP1 no CPT	HepG2 viability	TGFb inhibitor	TDP1 cell CPT	HT1080 IDH1KD tx	HT1080-NT tox
COc1cc(/C=C2\SC(N)=NC2=O)cc(OC)c1	u	-11%	16%	18µM*	-12%	-1%
CCOc1ccc(-c2nonc2NC(=O)COc2c(C)cc(C)cc2C)cc1OCC	-38%	-35%	u	u	x	x
COc1ccc(N2CCN(C(c3cccs3)C(C)NS(=O)(=O)c3ccccc3)CC2)cc1 (stereo not drawn)	13µM*	0%	-5%	21µM*	-10%	4%
COc1ccccc1C(c1nnnn1Cc1ccccc1)N1CCN(c2nc3ccccc3s2)CC1 (stereo not drawn)	u	-3%	-8%	u	-2%	0%
O=C(CN1C=NS(=O)(=O)c2ccccc21)Nc1ccc(F)cc1	-15%	-2%	u	-2%	x	x
COc1ccccc1CNC(=O)c1ccccc1C(=O)NC(CC(C)C)C(=O)NCc1ccccc1OC (stereo not drawn)	u	2%	1%	u	14%	0%
O=C(c1cc([N+](=O)[O-])ccc1N1CCOCC1)N1CCCC1	2%	3%	1%	10%	16%	u
CCOc1ccc(-n2cc(C(=O)Nc3ccccc3OCC)c3cc(OC)c(OC)cc3c2=O)cc1	u	13%	43%	u	x	x
COCCNC(=O)CSc1nc(-c2ccccc2)[nH]c1-c1ccc(OC)cc1	u	-31%	-31%	-22%	x	x
Cc1ccc(CNC(=O)CNC(=O)c2ccc(C(C)(C)C)cc2)n1C	u	-7%	1%	u	10%	-2%[9.24 µM]
CC(C)OC(=O)/C(=C/c1ccco1)c1ccccc1	-25%	4%	4%	0%	0%	16%
CCN(CC)CCNC(=O)CCc1c(C)nc2c(c(C)nn2-c2ccc(C)c(C)c2)c1C	16µM*	-66%	u	u	26µM*	u
Cc1ccc(C)n1-c1ccc(N2CCOCC2)c([N+](=O)[O-])c1	15µM*	-1%	5%	u	u	-25%
COc1ccc(-c2csc(N(CC3CCCO3)C(=O)c3cccs3)n2)cc1 (stereo not drawn)	u	4%	-6%	12µM*	-25%	-7%
Cc1[nH]n(-c2ccc([N+](=O)[O-])cc2)c(=O)c1C=NCCc1c[nH]c2ccccc12	u	-40%	11%	12µM*	u	u
O=C(NCc1ccccc1F)C(c1ccccc1)c1ccccc1	-6%	1%	0%	-9%	12%	10%
O=C(CSc1ncnc2sc3c(c12)CCCCC3)NCc1ccco1	9.2µM*	-2%	u	9.2µM*	16µM*	u
Cc1nc(Cc2nnc(SCC(=O)N3c4ccccc4NC(=O)C3(C)C)o2)cs1	16µM*	-6%	0%	-29%	-5%	-3%
COc1ccccc1NC(=O)COC(=O)CC(C)(C)CC1=NS(=O)(=O)c2ccccc2N1	u	-13%	u	23µM*	-11%	-3%
COc1cc(C(=O)N2CCCC(c3cc(C(=O)NCc4ccc(F)cc4)no3)C2)cc(OC)c1C (stereo not drawn)	u	-54%	u	23µM*	u	-14%
CC(=O)C[C@H](O)CC(=O)[C@H]1OC(=O)[C@H](C)C/C=C\Cc2ccccc21	16%	2%	-6%	2%	-9%	-2%
CCOc1ccccc1-c1cc(C(=O)N/N=C/c2ccc(O)c(OC)c2)c2ccccc2n1	0.58µM*	-23%	-24%	1.5µM*	u	u
O=C(Nc1ccccc1)Nc1ccc2ncoc2c1	-15%	0.25µM*	1%	3%	0%	2%
CCNC(=O)c1cnc2sc(N3CCCCCC3)nn2c1=O	-12%	14%	3%	-1%	x	x
Cc1ccc(Cl)cc1N1CCN(CC(=O)Nc2ccc(CN3CCCCC3)cc2)CC1	u	-46%	24%	u	23µM*	21µM*
SMILES	DT40 TDP1 no CPT	HepG2 viability	TGFb inhibitor	TDP1 cell CPT	HT1080 IDH1KD tx	HT1080-NT tox
C[C@@H]1CN(Cc2ccc3c(c2)CN(Cc2cccn2-c2ccc(Cl)cn2)CCO3)C[C@H](C)O1	-7%	x	x	7%[9.04 µM]	x	x
Cc1ccc(C(=O)O/N=C(\N)c2nonc2N)cc1	3%	-5%	13%	-2%	16%	27%
COc1ccccc1-c1nc2cc(NC(=O)c3ccccc3Cl)ccc2o1	u	-41%	0%	u	x	x
CCOc1cc(C(=O)NCc2ccc3c(c2)CCN3C(=O)c2ccc(F)cc2)cc(OCC)c1OCC	26µM*	-25%	0%	u	x	x
Cc1ccc(C)c(CN2C(=O)c3ccccc3S(=O)(=O)c3ccc(C(=O)N4CCN(c5ccccc5F)CC4)cc32)c1	-17%	-4%	x	-3%	x	x
NNC(=O)c1cc(-c2cccs2)nc2ccccc12	u	-15%	10%	u	u	-8%
COc1ccc(-c2nc(N)nc(C(F)(F)F)c2-c2ccccc2OC)c(O)c1	23µM*	-42%	-27%	u	0%	4%
COc1ccccc1C(=O)N/C(=C/c1cccc([N+](=O)[O-])c1)C(=O)Nc1cccc(C(=O)O)c1	u	14%	28%	21µM*	16%	23%
COc1ccc(CCN2C(=O)CSC2=Nc2ccc(C(C)C)cc2)cc1OC	9.2µM*	-11%	u	15µM*	5.8µM*	u
CCCCn1c(=O)c2oc3ccccc3c2n(Cc2ccc(C)cc2)c1=O	u	-1%	-6%	-4%	x	x
CC1(Cc2c(Cl)cccc2Cl)C(=O)Nc2cc(-c3ccccc3Cl)ccc21 (stereo not drawn)	u	-53%	u	u	u	u
